High-throughput results: PubChem BioAssay, several laboratories
Most compounds without a hit are left out; they make up all but 0.54% or so of the library.
ERp5 block: ERp5 (human) disulfide isomerase inhibition; Q15084; ERp5 insulin aggregation, absorbance 650 nm, 90 min; 0.05% of 350,000 active; inhibition, % at 9.99 µM;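 active = mean replicate inhibition above about 25%, with every replicate also reaching it, limit read from the data, passing the limit was not always enough; inconclusive = only one of those two criteria met; inactive = neither criterion met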
Target sequence (Q15084 whole entry, looked up): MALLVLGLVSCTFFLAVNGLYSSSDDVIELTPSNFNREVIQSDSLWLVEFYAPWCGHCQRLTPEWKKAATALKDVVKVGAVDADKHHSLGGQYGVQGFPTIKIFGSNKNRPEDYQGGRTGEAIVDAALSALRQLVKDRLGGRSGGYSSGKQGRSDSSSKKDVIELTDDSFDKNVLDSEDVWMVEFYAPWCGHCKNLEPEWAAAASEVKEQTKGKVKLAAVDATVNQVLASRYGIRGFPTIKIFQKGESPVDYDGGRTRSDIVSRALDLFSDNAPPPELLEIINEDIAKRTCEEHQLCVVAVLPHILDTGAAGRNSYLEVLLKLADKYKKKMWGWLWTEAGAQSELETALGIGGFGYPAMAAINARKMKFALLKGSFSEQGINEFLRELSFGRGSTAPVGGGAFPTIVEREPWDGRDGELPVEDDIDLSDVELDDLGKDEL
PDI inh: blocks human protein disulfide isomerase activity | P07237 | PDI insulin aggregation turbidity, A650, 90 min | inhibition, % at 10 µM | 0.052% of 350,000 active;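 active = mean inhibition across replicates of 30% or more, whatever share of single replicates reach that level; inconclusive = mean inhibition below 30% while every single replicate reaches 30%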
PvdQ acylase: P. aeruginosa PvdQ acylase inhibition; purified PvdQ acylase, fluorescence plate reader; inhibition, % at 10 µM; 0.063% of 340,000 active; AID 488965; in the data active = inhibition above about 30%, passing the limit was not always enough; inconclusive = no clear call, values can overlap the other calls
Rtt109 Vps75: inhibitors of Candida albicans Rtt109/Vps75 histone acetyltransferase; Q5AAJ8; purified Rtt109/Vps75, ThioGlo CoA-SH fluorescence, 4 h; inhibition, % at 34.9 µM; 0.16% of 330,000 active; AID 540336;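 active = inhibition of at least 50% in every replicate; inconclusive = best replicate reaches 50% inhibition but some replicates fall short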
Efflux pump mplx: antifungal efflux pump inhibition, Nile Red retention. S. cerevisiae Candida pump triplex. inhibition, % at 10 µM. 0.44% of 330,000 active. AID 485275;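 active = plate passing quality check with inhibition over a set limit, or well fluorescence over plate mean plus 4 SD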;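 note: Nile Red retained in pooled yeast measured as flow cytometry median fluorescence; higher means more Nile Red kept so more efflux inhibition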
A number is an active result; n = inactive; u = inconclusive; x = no result shown; ! = repeats disagree.

SMILES | ERp5 block | PDI inh | PvdQ acylase | Rtt109 Vps75 | Efflux pump mplx
CC(=O)Nc1ccc2c(c1)C(=O)N(C)[C@H]1CC[C@H](CC(=O)NCC3CC3)O[C@@H]1CO2 | 91 | x | x | x | x
COC(=O)c1cc(C)nc2c1C(=O)C(=O)C=C2N1CCOCC1 | 63 | n | n | n | n
Cc1ccc(-c2nc(CN(C)C3CCOCC3)c(C)o2)s1 | n | n | n | n | n
O=C(C[C@H]1C[C@@H]2c3cc(NC(=O)CC4CC4)ccc3O[C@@H]2[C@H](CO)O1)NCc1ccc(-c2ccccc2)cc1 | n | x | x | x | x
O=C(C[C@@H]1C[C@H]2c3cc(NC(=O)CC4CC4)ccc3O[C@H]2[C@@H](CO)O1)NCc1ccc(-c2ccccc2)cc1 | 59 | x | x | x | x
Cc1[nH]n(-c2ccccc2)c(=O)c1C=NC1CCCCC1 | n | n | n | 59 | n
O=[N+]([O-])c1ccc(-c2csc3[n+]2CCS3)cc1 | x | n | n | n | n
O=C(O)/C=C/C(=O)Nc1ccc(S(=O)(=O)N2CCCC2)cc1 | n | n | n | 64 | n
CO[C@H]1CN(C)C(=O)c2cc(NC(=O)CC(F)(F)F)ccc2OC[C@@H](C)NC[C@H]1C | n | x | x | x | x
CNC[C@@H]1OCCCC[C@H](C)Oc2ccc(NS(=O)(=O)c3ccc(C)cc3)cc2C(=O)N([C@H](C)CO)C[C@H]1C | n | x | x | x | x
CCCCCc1ccc(OCCOCCn2c[n+](C)c3ccccc32)c(CCCCC)c1 | x | n | n | 81 | x
Cc1ccc(-c2cnc3c(c2)C(=O)N([C@@H](C)CO)C[C@@H](C)[C@H](CN(C)CC2CCCCC2)O3)cc1 | n | x | x | x | x
CCC(=O)Nc1ccc2c(c1)OC[C@H](C)N(CC1CC1)C[C@H](C)[C@@H](OC)CN(C)C2=O | n | x | x | x | x
Oc1ccc(Cl)cc1C1=NNC(c2cccs2)C1 (stereo not given) | n | n | 34 | n | n
O=C(NNc1ccccc1)C(=O)NNS(=O)(=O)c1ccc(CCCl)cc1 | n | n | n | 65 | n
Cc1c(/C=N/NC(N)=O)c2ccccn2c1C(=O)c1ccc(F)cc1 | n | n | n | n | n
CSCCC(NC(=O)c1ccccc1Cl)C(=O)N1CCN(C(C)=O)CC1 (stereo not given) | n | n | n | n | n
CCCNC(=O)C[C@H]1CC[C@@H]2[C@@H](COc3ccc(NC(=O)c4ccccc4)cc3C(=O)N2C)O1 | 64 | x | x | x | x
Cc1ccc(-c2nc(CN(C)Cc3cccc4cnccc34)c(C)o2)s1 | n | n | 51 | n | n
Nc1nc(-c2ccc3ccccc3c2)cs1 | n | n | n | n | n
CO[C@@H]1CN(C)C(=O)c2ccc(NC(C)=O)cc2OC[C@@H](C)N(C(=O)CN2CCOCC2)C[C@H]1C | n | x | x | x | x
O=C(C[C@H]1C[C@@H]2c3cc(NC(=O)NC4CCCC4)ccc3O[C@@H]2[C@@H](CO)O1)NCc1ccccc1 | n | x | x | x | x
Cc1ccc(/C=N/NC(=O)c2csc3c2CCCC3)cc1 | x | n | n | n | n
CCOC(=O)C1=C(C)NC(=S)N(C(C)=O)C1c1ccc(Cl)cc1 (stereo not given) | x | n | n | 63 | n
O=C(Nc1ccc(F)cc1F)N1CCCC(c2nc(-c3ccc(F)cc3)no2)C1 (stereo not given) | n | n | n | 64 | n
SMILES | ERp5 block | PDI inh | PvdQ acylase | Rtt109 Vps75 | Efflux pump mplx
CN(c1ccc(C(=O)Nc2ccc3c(c2)OCO3)cc1)S(C)(=O)=O | n | n | n | 51 | n
Nc1ccc(S(=O)(=O)NNC(=O)C(=O)NNc2ccccc2)cc1 | n | n | n | n | n
C[C@@H]1CN([C@@H](C)CO)C(=O)Cc2cc(NS(C)(=O)=O)ccc2O[C@@H]1CN(C)C(=O)NC1CCCCC1 | n | x | x | x | x
O=C(O)C(Cc1ccccc1)N1C(=O)/C(=C/c2cccs2)SC1=S (stereo not given) | n | n | n | 56 | x
N#CCn1c(C2CCCCC2)nc2ccccc2c1=O | x | n | 35 | n | n
COc1ccc(S(=O)(=O)N2CC[C@@H]3[C@H]2c2cc(C#Cc4ccccc4OC)ccc2N[C@@H]3CO)cc1 | n | x | x | x | x
O=c1[nH]c(CCl)nc2cc(-c3ccc(F)cc3)sc12 | n | 43 | n | n | n
COc1ccc(NC(=O)Nc2ccc3c(c2)C(=O)N([C@@H](C)CO)C[C@@H](C)[C@@H](CN(C)S(=O)(=O)c2ccc(F)cc2)OCCCC[C@H](C)O3)cc1 | n | x | x | x | x
CC1Cc2ccccc2N1C(=O)c1ccc(N2CCCC2)c([N+](=O)[O-])c1 (stereo not given) | n | n | n | 57 | n
OC(COCc1ccc(Cl)cc1)CN1CCN(CC(O)COCc2ccc(Cl)cc2)CC1 (stereo not given) | x | n | n | x | n
CCC(=O)Nc1ccc2c(c1)C(=O)N(C)[C@H]1CC[C@@H](CC(=O)NCC3CC3)O[C@H]1CO2 | 36 | x | x | x | x
Cc1ccc(S(=O)(=O)N2CCC(C(=O)Nc3ccc(S(=O)(=O)N4CCCC4)cc3)CC2)cc1 | n | 32 | n | n | n
C[C@@H]1CN([C@H](C)CO)C(=O)c2cccc(NC(=O)Nc3cccc4ccccc34)c2O[C@H]1CN(C)C(=O)Nc1ccc(C(F)(F)F)cc1 | 62 | x | x | x | x
CO[C@H]1CN(C)C(=O)c2ccc(NC(C)=O)cc2OC[C@H](C)N(C(=O)c2cccnc2)C[C@@H]1C | n | x | x | x | x
C[C@@H]1CN([C@@H](C)CO)C(=O)Cc2cc(NS(C)(=O)=O)ccc2O[C@H]1CN(C)Cc1ccncc1 | n | x | x | x | x
COc1cccc(C(C(=O)NC2CCCC2)N(CCC(C)C)C(=O)CCC(=O)Nc2cc(C)on2)c1 (stereo not given) | n | n | n | 50 | n
COCCOc1ccc(C(F)(F)F)cc1NC(=O)c1ccccc1 | x | n | n | n | n
c1ccc2cc(-c3csnn3)ccc2c1 | x | n | 35 | n | n
O=C(O)C(c1ccccc1)N1C(=O)/C(=C/c2cccs2)SC1=S (stereo not given) | u | n | n | n | n
C=C(C)C(O)CC/C(C)=C/Cc1c(O)ccc(C(=O)/C=C/c2ccc(O)cc2)c1O (stereo not given) | n | x | n | n | n
COc1ccc(S(=O)(=O)N(C)C[C@@H]2OCCCC[C@@H](C)Oc3ccc(NS(=O)(=O)c4ccc(F)cc4)cc3C(=O)N([C@H](C)CO)C[C@H]2C)cc1 | n | x | x | x | x
CCC(=O)Nc1ccc2c(c1)C(=O)N(C)C[C@@H](OC)[C@H](C)CN(Cc1ccccn1)[C@@H](C)CO2 | n | x | x | x | x
O=c1cc(-c2ccccc2)c2cc(Cl)c(O)c(CN3CCOCC3)c2o1 | n | n | n | n | n
CCCCCCCCCCCCCCCC[n+]1ccc(C(N)=O)cc1 | x | n | n | n | n
NNc1nc2c(F)cccc2s1 | n | n | n | n | n
CCCCCCCCCCCCCCCC[n+]1ccccc1 | n | u | n | 75! | x
O=C(C[C@H]1C[C@@H]2c3cc(NC(=O)NC4CCCC4)ccc3O[C@@H]2[C@@H](CO)O1)NCc1ccc(Cl)cc1 | 98 | x | x | x | x
O=C(NCc1ccc(Cl)cc1)c1ccccc1CCc1ccccc1 | x | n | n | 52 | n
O=C(C[C@H]1C[C@@H]2c3cc(NC(=O)CC4CC4)ccc3O[C@@H]2[C@@H](CO)O1)NCc1ccc(-c2ccccc2)cc1 | 63 | x | x | x | x
